# Test results published in PubChem BioAssay AID1159580 (chemical genetic matrix, 2015).
# Several values for one entry are separate records, joined by “and”; a condition that tells them apart may be missing. Equal values may be shown once. Out of some 5,500 compounds screened, about 2,000 (36%) were called active. Inconclusive results (about 18%) are left out. Cut-off read from the data, not from the text of the source: active = normalized growth mostly below about 0.91 (no sharp cut-off); inconclusive = no clear call, values can overlap the other calls; inactive = mostly above about 0.92. The list shows a part of the results.
# Experiment: chemical genetic growth profiling, strain panel (AID 1159580);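 note: tested at 20 µM; growth read once vehicle control cultures reached saturation at 30 °C; 1 = growth at the plate median or of vehicle wells; lower values mean less growth of the strain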
# Conditions: S. cerevisiae deletion strains, growth OD
compound,measurement,setting,value
CC(=O)NO,normalized growth,"locus YAL013W, strain DEP1, stronger effect = lower value",0.955 (inactive)
same,normalized growth,"locus YAL021C, strain ccr4, stronger effect = lower value",0.968 (inactive)
same,normalized growth,"locus YAL026C, strain drs2, stronger effect = lower value",0.997 (inactive)
same,normalized growth,"locus YAL030W, strain snc1, stronger effect = lower value",0.99 (inactive)
same,normalized growth,"locus YBL061C, strain skt5, stronger effect = lower value",0.969 (inactive)
same,normalized growth,"locus YBR009C, strain hhf1, stronger effect = lower value",0.942 (inactive)
same,normalized growth,"locus YBR021W, strain FUR4, stronger effect = lower value",0.604 (active)
same,normalized growth,"locus YBR023C, strain chs3, stronger effect = lower value",0.964 (inactive)
same,normalized growth,"locus YBR171W, strain sec66, stronger effect = lower value",0.963 (inactive)
same,normalized growth,"locus YBR229C, strain ROT2, stronger effect = lower value",1.01 (inactive)
same,normalized growth,"locus YBR231C, strain swc5, stronger effect = lower value",0.995 (inactive)
same,normalized growth,"locus YBR279W, strain paf1, stronger effect = lower value",0.973 (inactive)
same,normalized growth,"locus YCL011C, strain gbp2, stronger effect = lower value",0.949 (inactive)
same,normalized growth,"locus YCL016C, strain dcc1, stronger effect = lower value",0.937 (inactive)
same,normalized growth,"locus YCL029C, strain bik1, stronger effect = lower value",0.999 (inactive)
same,normalized growth,"locus YCL061C, strain MRC1, stronger effect = lower value",0.968 (inactive)
same,normalized growth,"locus YCL069W, strain vba3, stronger effect = lower value",0.974 (inactive)
same,normalized growth,"locus YCR088W, strain abp1, stronger effect = lower value",0.979 (inactive)
same,normalized growth,"locus YDL005C, strain med2, stronger effect = lower value",0.982 (inactive)
same,normalized growth,"locus YDL035C, strain GPR1, stronger effect = lower value",0.973 (inactive)
same,normalized growth,"locus YDL040C, strain nat1, stronger effect = lower value",0.979 (inactive)
same,normalized growth,"locus YDL074C, strain BRE1, stronger effect = lower value",0.977 (inactive)
same,normalized growth,"locus YDL101C, strain DUN1, stronger effect = lower value",1.02 (inactive)
same,normalized growth,"locus YDL185W, strain tfp1, stronger effect = lower value",0.992 (inactive)
same,normalized growth,"locus YDL192W, strain arf1, stronger effect = lower value",0.989 (inactive)
same,normalized growth,"locus YDR001C, strain nth1, stronger effect = lower value",0.982 (inactive)
same,normalized growth,"locus YDR069C, strain doa4, stronger effect = lower value",1.01 (inactive)
same,normalized growth,"locus YDR101C, strain arx1, stronger effect = lower value",1 (inactive)
same,normalized growth,"locus YDR137W, strain rgp1, stronger effect = lower value",0.948 (inactive)
same,normalized growth,"locus YDR150W, strain NUM1, stronger effect = lower value",0.991 (inactive)
same,normalized growth,"locus YDR159W, strain sac3, stronger effect = lower value",1 (inactive)
same,normalized growth,"locus YDR162C, strain NBP2, stronger effect = lower value",0.997 (inactive)
same,normalized growth,"locus YDR195W, strain ref2",0.984 (inactive)
same,normalized growth,"locus YDR297W, strain sur2, stronger effect = lower value",0.977 (inactive)
same,normalized growth,"locus YDR318W, strain mcm21, stronger effect = lower value",0.998 (inactive)
same,normalized growth,"locus YDR334W, strain swr1, stronger effect = lower value",0.976 (inactive)
same,normalized growth,"locus YDR335W, strain msn5, stronger effect = lower value",0.983 (inactive)
same,normalized growth,"locus YDR388W, stronger effect = lower value",0.984 (inactive)
same,normalized growth,"locus YDR392W, strain spt3, stronger effect = lower value",0.744 (inactive)
same,normalized growth,"locus YDR502C, strain sam2, stronger effect = lower value",0.973 (inactive)
same,normalized growth,"locus YEL003W, strain gim4, stronger effect = lower value",1 (inactive)
same,normalized growth,"locus YEL037C, strain rad23, stronger effect = lower value",0.977 (inactive)
same,normalized growth,"locus YEL061C, strain CIN8 (second series), stronger effect = lower value",0.985 (inactive)
same,normalized growth,"locus YEL061C, strain CIN8, stronger effect = lower value",1.01 (inactive)
same,normalized growth,"locus YER015W, strain faa2, stronger effect = lower value",0.975 (inactive)
same,normalized growth,"locus YER016W, strain bim1, stronger effect = lower value",0.996 (inactive)
same,normalized growth,"locus YER110C, stronger effect = lower value",0.987 (inactive)
same,normalized growth,"locus YER111C, strain swi4, stronger effect = lower value",0.965 (inactive)
same,normalized growth,"locus YER155C, strain BEM2 (second series), stronger effect = lower value",0.996 (inactive)
same,normalized growth,"locus YER155C, strain BEM2, stronger effect = lower value",1.03 (inactive)
same,normalized growth,"locus YER167W, strain BCK2, stronger effect = lower value",1.02 (inactive)
same,normalized growth,"locus YFR010W, strain ubp6, stronger effect = lower value",0.974 (inactive)
same,normalized growth,"locus YGL078C, strain dbp3, stronger effect = lower value",0.997 (inactive)
same,normalized growth,"locus YGL086W, strain mad1, stronger effect = lower value",0.991 (inactive)
same,normalized growth,"locus YGL167C, strain pmr1, stronger effect = lower value",0.978 (inactive)
same,normalized growth,"locus YGL173C, strain kem1, stronger effect = lower value",0.984 (inactive)
same,normalized growth,"locus YGL227W, strain vid30, stronger effect = lower value",0.974 (inactive)
same,normalized growth,"locus YGL240W, strain doc1, stronger effect = lower value",0.963 (inactive)
same,normalized growth,"locus YGL248W, strain PDE1, stronger effect = lower value",0.97 (inactive)
same,normalized growth,"locus YGL253W, strain hxk2, stronger effect = lower value",0.965 (inactive)
same,normalized growth,"locus YGR135W, strain pre9, stronger effect = lower value",0.907 (inactive)
same,normalized growth,"locus YGR252W, strain gcn5, stronger effect = lower value",0.797 (inactive)
same,normalized growth,"locus YHR013C, strain ard1, stronger effect = lower value",0.888 (inactive)
same,normalized growth,"locus YHR027C, strain rpn1, stronger effect = lower value",0.999 (inactive)
same,normalized growth,"locus YHR030C, strain SLT2, stronger effect = lower value",0.94 (inactive) and 0.998 (inactive)
same,normalized growth,"locus YHR079C, strain IRE1 (second series), stronger effect = lower value",0.997 (inactive)
same,normalized growth,"locus YHR079C, strain IRE1, stronger effect = lower value",0.975 (inactive)
same,normalized growth,"locus YHR094C, strain hxt1, stronger effect = lower value",0.997 (inactive)
same,normalized growth,"locus YHR129C, strain ARP1, stronger effect = lower value",1 (inactive)
same,normalized growth,"locus YHR142W, strain chs7, stronger effect = lower value",0.915 (inactive)
same,normalized growth,"locus YHR200W, strain rpn10, stronger effect = lower value",0.991 (inactive)
same,normalized growth,"locus YIL066C, strain RNR3, stronger effect = lower value",0.979 (inactive)
same,normalized growth,"locus YIL073C, strain SPO22, stronger effect = lower value",0.898 (inactive)
same,normalized growth,"locus YIL125W, strain kgd1, stronger effect = lower value",0.99 (inactive)
same,normalized growth,"locus YIR030C, strain dcg1, stronger effect = lower value",1 (inactive)
same,normalized growth,"locus YJL092W, strain hpr5, stronger effect = lower value",0.974 (inactive)
same,normalized growth,"locus YJL095W, strain BCK1 (second series), stronger effect = lower value",0.98 (inactive)
same,normalized growth,"locus YJL095W, strain BCK1, stronger effect = lower value",0.748 (active) and 1 (inactive)
same,normalized growth,"locus YJL115W, strain asf1, stronger effect = lower value",0.954 (inactive)
same,normalized growth,"locus YJL129C, strain trk1, stronger effect = lower value",0.962 (inactive)
same,normalized growth,"locus YJL134W, strain LCB3, stronger effect = lower value",1.01 (inactive)
same,normalized growth,"locus YJL154C, strain vps35, stronger effect = lower value",0.983 (inactive)
same,normalized growth,"locus YJL164C, strain tpk1, stronger effect = lower value",0.966 (inactive)
same,normalized growth,"locus YJL166W, strain qcr8, stronger effect = lower value",0.931 (inactive)
same,normalized growth,"locus YJL168C, strain set2, stronger effect = lower value",0.993 (inactive)
same,normalized growth,"locus YJL187C, strain SWE1 (second series), stronger effect = lower value",0.954 (inactive)
